# Assay results from ChEMBL document CHEMBL4513149, “CO-ADD screening of MMV (CH) - MMV compounds” (2021).
# Measured potencies and affinities stand elsewhere.
# Tests used:
# [1] = test system: Klebsiella pneumoniae; details: Concentration 20 uM; ASSAY_TEST Inhibition of Bacterial Growth; detection method Absorption (OD600); MEDIA CAMHB; plate type 384well; NBS; CORNING #3640; time 18 hr
# [2] = test system: Candida albicans; details: 20 µM
# [3] = test system: Cryptococcus neoformans; details: Concentration 20 uM; ASSAY_TEST Inhibition of Fungal Growth; detection method Resazurin; Absorption (OD600-OD570); plate type 384well; NBS; CORNING #3640
SMILES,Inhibition [1] [%],Inhibition [2] [%],Inhibition [3] [%]
CCCCc1ccc(C(=O)Nc2nccc3ccccc23)nc1,7.3,6.07,-8.5
CC(C)(C)CN1C(=O)C(c2ccccc2)(c2ccccc2)N=C1N,14.16,3.38,1.98
CS(=O)(=O)N1CCC(Cn2nc(Cc3cccc4ccccc34)c3c(N)ncnc32)CC1,11.77,2.39,-6.98
CN1CCCN(C(c2ccccc2)c2ccc(Cl)cc2)CC1 (configuration not stated) [HOMOCHLORCYCLIZINE],10.44,2.84,-6.27
COc1ccccc1C(C)NCC(=O)Nc1cc(C(F)(F)F)ccc1Cl (configuration not stated),14.48,1.66,-4.09
CN1CCCC1CCO[C@](C)(c1ccccc1)c1ccc(Cl)cc1.O=C(O)/C=C/C(=O)O (some centres not stated),21.77,1.54,-7.21
NCCC(O)C(=O)N[C@@H]1C[C@H](N)[C@@H](OC2O[C@H](CN)[C@@H](O)[C@H](O)[C@H]2O)[C@H](O)C1OC1O[C@H](CO)[C@@H](O)[C@H](N)[C@H]1O.O=S(=O)(O)O.O=S(=O)(O)O (some centres not stated),11.78,2.46,-2.57
CCCNC(=O)N1CCC2(CC1)CC(=O)c1cc(C)ccc1O2,17.38,2.86,-8.06
CCN(CC)CCCN1CCN(C(=O)c2cccc(-c3noc(C(F)(F)F)n3)c2)CC1,3.68,1.48,-3.47
COc1ccc(C2=NCCN2)cc1-c1cn(-c2cccc(C3=NCCN3)c2)nn1.O=C(O)C(F)(F)F.O=C(O)C(F)(F)F,17.32,2.35,-2.18
O=C(Nc1cnc2ccccc2c1)c1cccc(-n2cnnn2)c1,8.59,4.47,-9.7
OCCc1ccc(Nc2nccc(-c3nnc4ccccn34)n2)cc1,15.28,3.06,-9.75
CC(=O)O.CC(=O)O.Nc1ncnc2c1ncn2[C@@H]1O[C@H](COS(=O)(=O)NC(=O)c2ccccc2O)[C@@H](O)[C@H]1O,14.67,1.66,-8.69
O=C(NCCc1c[nH]c2ccccc12)c1cc2ccccc2oc1=O,9.33,4.19,-9.92
O=C(Nc1ccc(F)c(-c2nc3cc(-c4ccccc4)cnc3[nH]2)c1)N1CCCC1,7.38,49.9,-3.95
O=C(NCCN1CCCC1)c1cc(NCCCCN2CCC(F)(F)CC2)nc2ccc(Cl)cc12,15.7,2.73,24.05
CC(C(=O)Nc1ccc2oc(-c3ccncc3)nc2c1)c1ccccc1 (configuration not stated),10.68,3.28,-12.41
CC(C)C(C(=O)Nc1ccc(S(=O)(=O)N(C)C)cc1)c1ccc(Cl)cc1 (configuration not stated),-12.7,4.83,-3.24
COc1ccccc1OCCCCn1c(C2CC2)nc2ccccc21,10.24,1.96,-4.4
CC(=O)Nc1ccc(NC(=O)c2cc(-c3cc(Cl)ccc3O)n[nH]2)cc1,-16.31,54.8,0.66
Cl.c1ccc(Oc2ccc(-c3cc(N4CCNCC4)[nH]n3)cc2)cc1,-6.32,2.61,-9.84
Brc1c(-c2ccc3c(c2)OCO3)nc2ncccn12,12.72,3.56,-13.08
O=C(NC1CCN(c2ccnc3ccccc23)C1)c1cccc(C(F)(F)F)c1 (configuration not stated),12.02,3.54,-3.95
CN1CCC(NCc2cccc(-c3ccc(S(=O)(=O)NCc4ccccc4)cc3)c2)CC1,9.08,3.63,-7.83
CCc1nc2ccc(C(=O)NCc3ccc4c(c3)OCO4)cn2c1N(C)Cc1cccs1,5.86,3.04,-6.4
CS(=O)(=O)c1cccc(-c2cnc3[nH]cc(-c4ccc(CCC(=O)O)cc4)c3c2)c1,6.09,11.3,-4.04
CC1COC2(CCN(c3nc(=O)c4cc(C(F)(F)F)cc([N+](=O)[O-])c4s3)CC2)O1 (configuration not stated),8.31,2.39,-12.38
NC(=O)c1cc(Br)ccc1OCCOc1ccccc1,10.17,10.7,-9.83
CC(C(=O)N1CCCC1)N1CCN(S(=O)(=O)c2ccc(C(C)(C)C)cc2)CC1 (configuration not stated),0.26,2.42,-10.06
